# TGFb SMAD3 inh – qHTS for Inhibitors of TGF-b. Potency, µM (series often up to 46.1 µM), inactives show at the top dose activity, negative = inhibition, actives largely listed as inhibitors. HepG2 CAGA-GFP TGF-b/SMAD3 reporter, GFP fluorescence, 18 h; TGF-beta stimulated, 500 pg/mL final. actives 1.2% (n = 410,000); also: potency is read from the fitted curve at half-maximal effect; % is scaled to controls: 0 for no effect and ±100 for the full control effect; nearly all actives have a fitted effect of over 65% in size
#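 HEPG2 CAGA-GFP reporter cells (1000/well, DMEM with 1% FBS) received compounds, then recombinant TGF-beta at 500 pg/mL final for 18 hours at 37 degrees C. Per-cell GFP summed per well was normalised to unstimulated and stimulated DMSO controls before curve fitting.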
# DRD3 antagonist – qHTS of D3 Dopamine Receptor Antagonist: qHTS. D3R cells, DiscoveRx beta-arrestin luminescence, antagonist mode; stronger effect = lower value. max response, negative = inhibition, %. actives 2.5% (n = 360,000). D(3) dopamine receptor (Homo sapiens), P35462; in the data active = max response below about -50%; inconclusive = no clear call, values can overlap the other calls; also: % is scaled to controls: 0 for no effect and ±100 for the full control effect
# Target sequence (P35462 whole entry, looked up): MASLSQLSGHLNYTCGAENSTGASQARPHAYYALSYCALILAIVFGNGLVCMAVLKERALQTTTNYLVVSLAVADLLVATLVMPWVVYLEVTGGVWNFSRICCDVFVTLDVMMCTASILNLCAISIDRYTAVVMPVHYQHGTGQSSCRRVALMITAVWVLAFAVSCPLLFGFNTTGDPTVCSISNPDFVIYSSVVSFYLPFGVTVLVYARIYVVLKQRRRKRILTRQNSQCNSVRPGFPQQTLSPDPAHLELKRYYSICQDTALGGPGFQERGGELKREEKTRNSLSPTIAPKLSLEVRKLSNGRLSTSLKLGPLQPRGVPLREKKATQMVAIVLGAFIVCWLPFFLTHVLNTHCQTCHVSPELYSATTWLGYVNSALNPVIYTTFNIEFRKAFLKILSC
#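 Cells expressing the human receptor were seeded at 1500 cells/well, incubated overnight at 37 degrees C in 5% CO2, then exposed to library compounds with dopamine controls for 90 minutes at 37 degrees C before luminescent detection.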
# HepG2 tox – qHTS for Inhibitors of TGF-b: Cytotox Counterscreen; actives 0.76% (n = 410,000); AID 588856, 2011; HepG2 CAGA-GFP viability, ATP luminescence, 18 h; Potency, µM (top dose mostly 46.1 µM), without a hit: at the highest dose activity change, negative = cytotoxicity, most hits filed as cytotoxic; also: potency is read from the fitted curve at half-maximal effect
#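 HepG2 CAGA-GFP cells (1000/well, DMEM with 1% FBS) received compound, then TGF-beta at 500 pg/mL final, and were incubated 18 hours at 37 degrees C. Viability was read by CellTiter-Glo luminescence. Media-only wells were set as complete cell-killing and DMSO as no toxicity.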
# ATXN2 expr inh – Primary qHTS for Inhibitors of ATXN expression | HEK-293 ATXN2-luciferase reporter, luminescence, 24 h | Potency, µM (series often up to 57 µM), for inactives: at the highest dose activity change, negative = inhibition, most hits filed as inhibitors | actives 0.72% (n = 360,000); also: potency is read from the fitted curve at half-maximal effect; % is scaled to controls: 0 for no effect and ±100 for the full control effect; nearly all actives have a fitted effect of over 55% in size
#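 ATXN2-luciferase reporter cells (luciferase flanked by upstream and downstream ATXN2 gene portions) were treated 24 h at 37 °C with compounds at up to 57 uM. SteadyGlo luminescence gave expression; GF-AFC fluorescence gave viability.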
# ATXN viability – Viability Counterscreen for Primary qHTS for Inhibitors of ATXN expression; S2 cells (HEK-293 line with an ATXN2-luciferase reporter) viability, CellTiter-Fluor protease fluorescence, 24 h; Potency, µM (series often up to 56.7 µM), usual class: cytotoxic; actives 0.49% (n = 400,000); AID 651635, 2014; also: potency is read from the fitted curve at half-maximal effect; nearly all actives have a fitted effect of over 40% in size
# D3 ag – qHTS of D3 Dopamine Receptor Agonist: qHTS | max activation, % | actives 0.58% (n = 410,000) | D3R DiscoveRx beta-arrestin cells, luminescence, 90 min | AID 652048, 2013; in the data active = max activation above about 30%; also: 0% is about no effect
#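 Agonist mode: compounds and dopamine controls were applied to plated cells for 90 min at 37 degrees C after an overnight attachment at 1500 cells/well. Luminescent read-out followed 30 - 60 minutes at room temperature with DiscoveRx detection reagent.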
# Numbers without * were called inactive; i = inactive; ? = inconclusive; . = no result shown; ! = not confirmed by another sample; [ ] = dose if it differs, or a comment. Only some compounds are listed: those with a hit (about 4.7% of all), similar ones and a draw of the others. Unless noted, calls follow the shape of the dose curve; as a rule, active = well fitted curve in the direction sought with a large enough effect; inconclusive = small, poorly fitted or top-dose-only effect, or another doubt; inactive = no such curve, though single readings can be large; an effect the other way counts as inactive or inconclusive.
SMILES,TGFb SMAD3 inh,DRD3 antagonist,HepG2 tox,ATXN2 expr inh,ATXN viability,D3 ag
CN(C)CCCNc1cc(N2CCN(C)CC2)ncn1,8%,.,5%,.,.,.
CC(C)(C)CC(=O)OCC(=O)[C@@]12OC(C)(C)O[C@@H]1C[C@H]1[C@@H]3CCC4=CC(=O)C=C[C@]4(C)[C@@]3(F)[C@@H](O)C[C@@]12C,.,.,.,.,i,-7
CC1CCC(C(C)C)C(OC(=O)Cn2c(-c3ccc(Cl)cc3)[n+](C)c3ccccc32)C1 (stereo unspecified),?,?,11µM*,?,?,-26
COc1ccccc1-c1ccnc(-n2ncc(C(=O)NC(C)(C)CO)c2C2CC2)n1,.,.,.,.,i,.
Nc1[nH]c(C(=O)c2ccccc2)c(-c2ccccc2Br)c1C(=O)NCCc1c[nH]c2ccccc12,.,35,.,?,20µM*,3
COc1cccc(-n2cc(CNCc3cn(C)nc3-c3ccccc3F)cn2)c1,-16%,7,-21%,-23%,i,67*
CCOC(=O)c1c(NC(=O)C(NCCN(C)C)c2ccccc2)sc2c1CCCC2 (stereo unspecified),?,8,-105%,28µM*,.,-6
CC(C)OC(=O)C(C(=O)C(F)(F)F)c1cc(NS(=O)(=O)c2ccc3c4c(cccc24)C(=O)N3)ccc1O (stereo unspecified),-17%,.,-25%,-8%,?,9
Cn1c(C(=O)NCCN2CCN(Cc3ccccc3)CC2)cc2c(=O)n(C)c3ccccc3c21,-1%,-93*,-9%,-6%,i,-14
C=CS(=O)(=O)N(Cc1ccccc1Br)[C@H](CO)CC(C)C,?,-81*,-47%,?,32µM*,0
CC(C)Oc1ccc(C(=O)NC2CCN(Cc3ccccc3)CC2)cc1,25%,12,-5%,-26%,i,-5
CCOC(=O)c1cccc(-n2nnc3c(sc4nc(C)c(Br)c(C)c43)c2=O)c1,-2%,.,4%,.,.,-1
CN(C)CCCN(C(=O)c1cc2cc([N+](=O)[O-])ccc2s1)c1nc2cc3c(cc2s1)OCCO3,?,9,-98%,?,20µM*,2
COc1ccc2[nH]c(-c3ccc(C)cc3)cc(=O)c2c1,1%,-8,-9%,18µM*,i,-16
S=c1nc(-c2ccccn2)c(-c2ccccn2)n[nH]1,-1%,-78*,-12%,0%,i,-11
Cc1cccc(-n2nnnc2S(C)(=O)=O)c1,?,.,6.3µM*,?,11µM*,-21
COc1ccccc1N1CCN(C2CCN(S(=O)(=O)c3ccc(C)cc3)CC2)CC1,-12%,-70*,-113%,-8%,i,-39
CC(=O)O[C@H]1C[C@@H]2CC[C@H]3[C@H]4C[C@H]([N+]5(C)CCCCC5)[C@@H](OC(C)=O)[C@@]4(C)CC[C@@H]3[C@@]2(C)C[C@H]1[N+]1(C)CCCCC1,.,.,.,2%,.,.
O=C(NCc1ccc(Cl)cc1)c1cc2ccc3cccnc3c2[nH]1,-4%,.,-17%,.,.,-13
COc1ccc(NC(=O)c2oc3ccccc3c2NC(=O)c2cc(OC)c(OC)c(OC)c2)cc1,12%,.,-5%,-21%,i,-13
N#Cc1c(Cl)nsc1NC(=O)c1ccccc1,3.5µM*,24,-41%,0%,i,6
CC1=C(C#N)C(c2cn(-c3ccccc3)nc2-c2cccs2)C(C#N)=C(C)N1,-14%,26,-7%,-24%,i,33*
NCCCn1c(C(=O)c2cc(Cl)c(N)c(Cl)c2)c2ccc([N+](=O)[O-])cc2[n+]1[O-],?,-6,-45%,?,10µM*,-21
CCOC(=O)C(NC(=O)Nc1ccc(F)cc1)(OCC)C(F)(F)F (stereo unspecified),-1%,-53*,5%,-14%,?,-7
Nc1nc(-c2ccccc2)c(N=Nc2ccccc2Cl)s1,?,-59*,-92%,?,.,-8
SMILES,TGFb SMAD3 inh,DRD3 antagonist,HepG2 tox,ATXN2 expr inh,ATXN viability,D3 ag
O=C(NNC(=O)C1CC=CCC1)c1cccc(Br)c1 (stereo unspecified),0%,-13,19%,15%,i,8
CC(CCc1ccccc1)NCc1ccncc1 (stereo unspecified),17%,13,9%,2%,i,78*
COc1cccc(Cn2c3ccc(NC(=O)Cc4cc(OC)ccc4OC)cc3c(=O)n2C)c1,19%,12,-1%,-12%,?,3
COc1ccc([C@H]2C[C@H](O)[C@@H](n3cc(-c4ccc(F)cc4)nn3)CN2Cc2cccs2)cc1,?,-16,-103%,16µM*,28µM*,-4
CCCc1nc2ccccc2n1CC(O)COc1ccc(C(=O)OC)cc1 (stereo unspecified),?,.,-28%,.,.,4
CCC(=O)Nc1ccc2c(c1)nc(CCN1CCCCC1)n2C,1%,-5,15%,-5%,i,-9
COC(=O)c1sccc1S(=O)(=O)N(CC(=O)NCc1ccc(C)cc1)c1ccccc1,?,.,-12%,2%,i,1
COc1ccc(C2/C=C\CN(C(=O)C3CC3)C(C)C(=O)N2Cc2ccc(F)cc2)cc1 (stereo unspecified),?,.,-3%,.,.,.
O=c1oc2cc(Br)ccc2n1CSC1=NCCS1,0%,-53*,1%,34%,i,-9
CCN1CCN(Cc2ccc(NC(=O)c3ccc(C)c(NC(=O)c4c[nH]c5cc(C(F)(F)F)ccc5c4=O)c3)cc2C(F)(F)F)CC1,11µM*,1,16µM*!,4µM*!,7.1µM*,3
CCCCCCCCNS(=O)(=O)CCNCc1ccccc1,?,-18,-25%,-9%,i,5
COC(=O)CNC(=O)c1cnn(-c2ncc3c(n2)-c2ccccc2CCC3)c1C1CC1,.,.,.,.,i,.
CCOc1ccc(NC(=O)C(C)Sc2nc3ncccc3o2)cc1 (stereo unspecified),-15%,.,2%,36%,i,0
CC1(Oc2cccc(F)c2)CCN(Cc2ccc(-c3ccccc3)o2)C1 (stereo unspecified),?,?,-53%,11%,i,-19
Cc1ccc(C)c(NC(=O)CN(C)S(=O)(=O)c2cccc3nsnc23)c1,-11%,.,-6%,-3%,i,-15
COc1cccc2cc(C(=O)OCC(=O)NC3CCCC(C)C3C)c(=O)oc12 (stereo unspecified),11%,-9,-30%,16%,i,82*
COc1cccc(-c2nc(N3CCN(c4ccccc4)CC3)c3ccccc3n2)c1O,2%,6,-12%,5%,i,1
CC1CCCC(n2c(=S)[nH]c3ccccc3c2=O)C1C (stereo unspecified),14µM*,19,-70%,-27%,?,-2
Cc1ccc(NC(=O)CSc2nc3ncccc3[nH]2)cc1F,-25%,.,-31%,.,.,-22
